# Results: ChEMBL document CHEMBL1961873, “Compounds: GSK PKIS; Assays: Nanosyn kinase panel” (2012)
# Columns and labels:
# [1] = target: Ribosomal protein S6 kinase alpha-6 (Homo sapiens) (UniProt Q9UK32); conditions: at 1 µM;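 also: each value is a mean inhibition of RSK4 from a GSK PKIS panel screen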
# [2] = target: T1, Serine/threonine-protein kinase Sgk1 (Homo sapiens) (UniProt O00141); conditions: at 0.1 µM
# T1 sequence (whole entry): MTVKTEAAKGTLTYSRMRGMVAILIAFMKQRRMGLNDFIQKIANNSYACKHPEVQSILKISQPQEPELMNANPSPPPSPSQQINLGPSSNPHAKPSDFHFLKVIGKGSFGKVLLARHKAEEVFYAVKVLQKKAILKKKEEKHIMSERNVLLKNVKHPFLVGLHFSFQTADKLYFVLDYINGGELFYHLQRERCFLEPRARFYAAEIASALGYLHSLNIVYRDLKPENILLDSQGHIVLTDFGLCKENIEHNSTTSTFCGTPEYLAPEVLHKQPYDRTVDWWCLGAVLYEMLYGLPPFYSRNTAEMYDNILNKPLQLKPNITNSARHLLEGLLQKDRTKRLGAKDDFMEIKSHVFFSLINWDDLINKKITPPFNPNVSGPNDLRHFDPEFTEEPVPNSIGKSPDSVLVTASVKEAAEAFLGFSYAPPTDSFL
# [3] = target: T1, Serine/threonine-protein kinase Sgk1 (Homo sapiens); conditions: at 1 µM
# [4] = target: T2, Serine/threonine-protein kinase Sgk2 (Homo sapiens) (UniProt Q9HBY8); conditions: at 0.1 µM
# T2 sequence (whole entry): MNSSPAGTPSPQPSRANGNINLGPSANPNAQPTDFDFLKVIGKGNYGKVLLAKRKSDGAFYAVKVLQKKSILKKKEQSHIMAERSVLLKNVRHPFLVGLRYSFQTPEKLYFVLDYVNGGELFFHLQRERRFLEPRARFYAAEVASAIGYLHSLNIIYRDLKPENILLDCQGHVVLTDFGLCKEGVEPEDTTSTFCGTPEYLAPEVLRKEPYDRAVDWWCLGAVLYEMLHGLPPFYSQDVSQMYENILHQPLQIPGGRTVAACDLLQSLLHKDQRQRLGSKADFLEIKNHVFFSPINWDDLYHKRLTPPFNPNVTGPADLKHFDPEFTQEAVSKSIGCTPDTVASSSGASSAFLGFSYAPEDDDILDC
# [5] = target: T2, Serine/threonine-protein kinase Sgk2 (Homo sapiens); conditions: at 1 µM
# [6] = target: T3, Serine/threonine-protein kinase Sgk3 (Homo sapiens) (UniProt Q96BR1); conditions: at 0.1 µM
# T3 sequence (whole entry): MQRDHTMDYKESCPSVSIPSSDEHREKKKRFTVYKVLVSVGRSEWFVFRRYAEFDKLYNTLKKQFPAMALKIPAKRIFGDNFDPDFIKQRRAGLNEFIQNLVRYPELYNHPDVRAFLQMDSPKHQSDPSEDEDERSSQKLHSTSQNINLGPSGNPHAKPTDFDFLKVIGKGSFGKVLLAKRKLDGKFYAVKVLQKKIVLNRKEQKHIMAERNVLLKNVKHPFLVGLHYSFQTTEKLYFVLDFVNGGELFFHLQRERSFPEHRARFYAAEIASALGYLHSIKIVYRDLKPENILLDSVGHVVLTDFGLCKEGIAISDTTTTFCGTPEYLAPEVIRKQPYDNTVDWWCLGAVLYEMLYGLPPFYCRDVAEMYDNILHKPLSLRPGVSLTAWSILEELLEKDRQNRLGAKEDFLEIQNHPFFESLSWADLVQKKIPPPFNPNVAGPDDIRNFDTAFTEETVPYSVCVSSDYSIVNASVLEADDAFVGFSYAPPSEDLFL
# [7] = target: T3, Serine/threonine-protein kinase Sgk3 (Homo sapiens); conditions: at 1 µM
# [8] = target: 5'-AMP-activated protein kinase catalytic subunit alpha-1 (Homo sapiens) (UniProt Q13131); conditions: at 0.1 µM
# Sequence of 5'-AMP-activated protein kinase catalytic subunit alpha-1 (Homo sapiens) (Q13131 whole entry, looked up): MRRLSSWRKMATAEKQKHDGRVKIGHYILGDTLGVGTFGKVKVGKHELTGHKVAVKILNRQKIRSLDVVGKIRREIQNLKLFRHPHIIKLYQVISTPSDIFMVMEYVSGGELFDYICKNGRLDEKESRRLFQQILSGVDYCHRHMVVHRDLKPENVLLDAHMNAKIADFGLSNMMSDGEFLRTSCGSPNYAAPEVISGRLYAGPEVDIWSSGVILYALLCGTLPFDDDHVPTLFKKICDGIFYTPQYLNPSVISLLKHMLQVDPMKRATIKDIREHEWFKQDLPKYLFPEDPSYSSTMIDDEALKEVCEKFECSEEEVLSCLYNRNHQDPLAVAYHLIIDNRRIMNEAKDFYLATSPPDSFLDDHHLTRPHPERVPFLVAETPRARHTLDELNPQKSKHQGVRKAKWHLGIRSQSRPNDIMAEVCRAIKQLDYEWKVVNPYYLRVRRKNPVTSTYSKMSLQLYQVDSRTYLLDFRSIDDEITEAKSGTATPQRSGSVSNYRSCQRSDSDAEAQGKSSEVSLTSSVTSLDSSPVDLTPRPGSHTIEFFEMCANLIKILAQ
# [9] = target: 5'-AMP-activated protein kinase catalytic subunit alpha-1 (Homo sapiens) (UniProt Q13131); conditions: at 1 µM
# [10] = target: 5'-AMP-activated protein kinase catalytic subunit alpha-2 (Homo sapiens) (UniProt P54646); conditions: at 0.1 µM
# Sequence of 5'-AMP-activated protein kinase catalytic subunit alpha-2 (Homo sapiens) (P54646 whole entry, looked up): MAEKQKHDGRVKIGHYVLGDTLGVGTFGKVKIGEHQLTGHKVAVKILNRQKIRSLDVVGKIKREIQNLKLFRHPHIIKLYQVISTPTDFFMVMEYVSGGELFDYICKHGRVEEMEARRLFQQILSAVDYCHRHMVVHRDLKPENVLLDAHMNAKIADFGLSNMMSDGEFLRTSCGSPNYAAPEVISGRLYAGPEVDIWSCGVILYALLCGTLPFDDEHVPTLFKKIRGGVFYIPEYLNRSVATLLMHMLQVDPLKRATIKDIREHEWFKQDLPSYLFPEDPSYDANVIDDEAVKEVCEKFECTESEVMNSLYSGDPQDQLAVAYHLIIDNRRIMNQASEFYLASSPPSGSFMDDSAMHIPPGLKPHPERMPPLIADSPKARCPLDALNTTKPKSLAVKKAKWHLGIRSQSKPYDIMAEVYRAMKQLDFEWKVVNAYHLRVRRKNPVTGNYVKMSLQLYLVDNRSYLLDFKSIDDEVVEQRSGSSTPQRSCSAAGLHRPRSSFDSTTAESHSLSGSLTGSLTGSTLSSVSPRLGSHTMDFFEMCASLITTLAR
# [11] = target: 5'-AMP-activated protein kinase catalytic subunit alpha-2 (Homo sapiens) (UniProt P54646); conditions: at 1 µM
# [12] = target: T4, NUAK family SNF1-like kinase 1 (Homo sapiens) (UniProt O60285); conditions: at 0.1 µM
# T4 sequence (whole entry): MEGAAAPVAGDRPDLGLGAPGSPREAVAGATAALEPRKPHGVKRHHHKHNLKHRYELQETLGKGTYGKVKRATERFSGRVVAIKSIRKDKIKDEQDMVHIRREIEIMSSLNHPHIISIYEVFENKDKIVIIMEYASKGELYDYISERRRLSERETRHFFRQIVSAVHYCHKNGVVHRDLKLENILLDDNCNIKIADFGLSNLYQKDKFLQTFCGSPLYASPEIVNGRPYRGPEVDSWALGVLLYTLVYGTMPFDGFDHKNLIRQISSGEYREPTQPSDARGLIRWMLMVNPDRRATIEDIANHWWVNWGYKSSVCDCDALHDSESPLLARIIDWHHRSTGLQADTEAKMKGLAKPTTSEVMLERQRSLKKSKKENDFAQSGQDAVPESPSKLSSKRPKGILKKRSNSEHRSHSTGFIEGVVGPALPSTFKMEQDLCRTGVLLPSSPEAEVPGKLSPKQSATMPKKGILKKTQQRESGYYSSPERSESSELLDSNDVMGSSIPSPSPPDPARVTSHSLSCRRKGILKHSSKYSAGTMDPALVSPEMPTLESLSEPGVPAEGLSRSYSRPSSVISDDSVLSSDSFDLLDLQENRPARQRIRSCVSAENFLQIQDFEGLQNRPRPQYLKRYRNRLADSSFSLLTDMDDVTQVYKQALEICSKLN
# [13] = target: T4, NUAK family SNF1-like kinase 1 (Homo sapiens); conditions: at 1 µM
# [14] = target: T5, Serine/threonine-protein kinase BRSK1 (Homo sapiens) (UniProt Q8TDC3); conditions: at 0.1 µM
# T5 sequence (whole entry): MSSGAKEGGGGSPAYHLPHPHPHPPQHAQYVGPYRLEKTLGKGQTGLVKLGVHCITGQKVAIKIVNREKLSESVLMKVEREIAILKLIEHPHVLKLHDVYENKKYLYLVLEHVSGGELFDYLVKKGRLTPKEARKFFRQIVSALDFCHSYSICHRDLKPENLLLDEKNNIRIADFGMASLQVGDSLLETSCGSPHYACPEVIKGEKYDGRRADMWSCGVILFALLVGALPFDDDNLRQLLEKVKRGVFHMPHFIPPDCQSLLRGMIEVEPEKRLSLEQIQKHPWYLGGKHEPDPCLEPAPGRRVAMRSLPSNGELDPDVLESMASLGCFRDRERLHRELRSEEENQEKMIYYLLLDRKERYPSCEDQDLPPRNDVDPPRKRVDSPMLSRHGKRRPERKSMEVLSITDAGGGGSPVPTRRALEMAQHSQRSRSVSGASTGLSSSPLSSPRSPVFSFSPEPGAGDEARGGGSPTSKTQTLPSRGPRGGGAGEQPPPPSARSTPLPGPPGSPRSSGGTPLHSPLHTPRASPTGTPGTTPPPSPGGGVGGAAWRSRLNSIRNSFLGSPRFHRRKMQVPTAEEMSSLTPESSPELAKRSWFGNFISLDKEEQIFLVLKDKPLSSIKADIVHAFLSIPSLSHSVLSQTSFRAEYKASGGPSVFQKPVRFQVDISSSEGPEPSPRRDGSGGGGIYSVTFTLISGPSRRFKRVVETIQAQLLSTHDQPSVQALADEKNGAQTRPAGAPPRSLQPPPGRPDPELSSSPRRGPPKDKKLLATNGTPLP
# [15] = target: T5, Serine/threonine-protein kinase BRSK1 (Homo sapiens); conditions: at 1 µM
# [16] = target: T6, Serine/threonine-protein kinase BRSK2 (Homo sapiens) (UniProt Q8IWQ3); conditions: at 0.1 µM
# T6 sequence (whole entry): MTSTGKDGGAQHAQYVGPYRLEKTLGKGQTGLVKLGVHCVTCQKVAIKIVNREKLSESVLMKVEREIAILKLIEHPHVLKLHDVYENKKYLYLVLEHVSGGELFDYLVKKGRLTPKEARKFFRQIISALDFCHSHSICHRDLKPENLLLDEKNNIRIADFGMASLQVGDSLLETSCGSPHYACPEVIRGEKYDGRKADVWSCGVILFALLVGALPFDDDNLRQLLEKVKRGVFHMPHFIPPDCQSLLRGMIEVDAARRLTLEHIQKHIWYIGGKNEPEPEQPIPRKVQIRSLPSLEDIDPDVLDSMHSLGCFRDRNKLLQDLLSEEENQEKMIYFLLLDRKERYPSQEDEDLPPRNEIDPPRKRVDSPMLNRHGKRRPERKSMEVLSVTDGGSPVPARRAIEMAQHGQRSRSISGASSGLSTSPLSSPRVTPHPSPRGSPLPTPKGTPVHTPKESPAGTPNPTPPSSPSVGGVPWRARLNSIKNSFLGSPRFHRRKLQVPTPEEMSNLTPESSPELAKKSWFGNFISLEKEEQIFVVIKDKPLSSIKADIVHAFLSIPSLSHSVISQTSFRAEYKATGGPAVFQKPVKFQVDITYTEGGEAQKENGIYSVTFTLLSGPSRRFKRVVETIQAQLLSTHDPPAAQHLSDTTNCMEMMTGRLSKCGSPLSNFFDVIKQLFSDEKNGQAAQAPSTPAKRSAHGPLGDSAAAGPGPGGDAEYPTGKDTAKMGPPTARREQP
# [17] = target: T6, Serine/threonine-protein kinase BRSK2 (Homo sapiens); conditions: at 1 µM
# [18] = target: Calcium/calmodulin-dependent protein kinase type 1D (Homo sapiens) (UniProt Q8IU85); conditions: at 0.1 µM
# Sequence of Calcium/calmodulin-dependent protein kinase type 1D (Homo sapiens) (Q8IU85 whole entry, looked up): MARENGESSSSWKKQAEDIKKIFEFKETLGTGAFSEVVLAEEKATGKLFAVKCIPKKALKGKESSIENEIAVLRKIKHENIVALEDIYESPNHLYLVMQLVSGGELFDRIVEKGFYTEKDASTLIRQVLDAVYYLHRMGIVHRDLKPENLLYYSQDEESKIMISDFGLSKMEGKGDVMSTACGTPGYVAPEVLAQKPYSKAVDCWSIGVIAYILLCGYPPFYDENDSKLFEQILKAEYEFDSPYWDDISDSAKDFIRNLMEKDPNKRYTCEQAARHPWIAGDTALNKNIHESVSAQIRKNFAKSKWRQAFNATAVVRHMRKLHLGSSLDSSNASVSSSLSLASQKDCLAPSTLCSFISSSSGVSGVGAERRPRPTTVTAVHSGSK
# [19] = target: Calcium/calmodulin-dependent protein kinase type 1D (Homo sapiens) (UniProt Q8IU85); conditions: at 1 µM
# [20] = target: Calcium/calmodulin-dependent protein kinase type II subunit alpha (Homo sapiens) (UniProt Q9UQM7); conditions: at 0.1 µM;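 also: reported values are averages (mean inhibition of CAMK2A)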
# Sequence of Calcium/calmodulin-dependent protein kinase type II subunit alpha (Homo sapiens) (Q9UQM7 whole entry): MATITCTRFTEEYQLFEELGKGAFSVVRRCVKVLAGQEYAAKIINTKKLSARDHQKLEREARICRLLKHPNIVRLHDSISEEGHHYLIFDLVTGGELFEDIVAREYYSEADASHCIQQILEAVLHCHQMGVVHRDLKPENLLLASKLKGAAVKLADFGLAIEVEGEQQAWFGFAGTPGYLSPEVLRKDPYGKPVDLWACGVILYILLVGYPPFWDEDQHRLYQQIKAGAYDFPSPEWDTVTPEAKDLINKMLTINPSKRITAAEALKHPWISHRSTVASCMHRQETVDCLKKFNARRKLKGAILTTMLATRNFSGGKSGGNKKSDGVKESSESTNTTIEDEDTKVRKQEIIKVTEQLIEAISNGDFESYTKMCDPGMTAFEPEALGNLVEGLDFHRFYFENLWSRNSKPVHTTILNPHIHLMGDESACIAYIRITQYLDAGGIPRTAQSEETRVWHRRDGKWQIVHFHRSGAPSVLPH
# Sequence of Ribosomal protein S6 kinase alpha-6 (Homo sapiens) (Q9UK32 whole entry): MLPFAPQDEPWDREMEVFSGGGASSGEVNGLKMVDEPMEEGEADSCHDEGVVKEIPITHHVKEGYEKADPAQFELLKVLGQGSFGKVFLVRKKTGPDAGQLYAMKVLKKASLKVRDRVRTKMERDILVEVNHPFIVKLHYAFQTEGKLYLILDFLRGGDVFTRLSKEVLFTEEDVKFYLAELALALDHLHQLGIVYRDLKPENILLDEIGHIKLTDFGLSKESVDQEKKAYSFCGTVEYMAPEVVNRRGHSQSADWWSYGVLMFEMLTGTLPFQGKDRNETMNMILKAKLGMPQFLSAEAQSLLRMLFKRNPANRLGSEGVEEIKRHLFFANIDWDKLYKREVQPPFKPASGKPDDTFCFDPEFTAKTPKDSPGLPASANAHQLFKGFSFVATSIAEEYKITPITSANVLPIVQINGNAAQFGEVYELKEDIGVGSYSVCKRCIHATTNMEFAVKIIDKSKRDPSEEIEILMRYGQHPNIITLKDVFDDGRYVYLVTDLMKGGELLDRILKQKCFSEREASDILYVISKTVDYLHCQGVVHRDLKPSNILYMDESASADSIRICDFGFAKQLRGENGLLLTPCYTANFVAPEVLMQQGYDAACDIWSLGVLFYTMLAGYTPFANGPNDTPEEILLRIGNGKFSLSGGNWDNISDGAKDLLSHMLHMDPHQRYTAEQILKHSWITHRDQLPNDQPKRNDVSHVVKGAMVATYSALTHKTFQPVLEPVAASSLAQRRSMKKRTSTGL
Compound,inhibition [1] [%],inhibition [2] [%],inhibition [3] [%],inhibition [4] [%],inhibition [5] [%],inhibition [6] [%],inhibition [7] [%],inhibition [8] [%],inhibition [9] [%],inhibition [10] [%],inhibition [11] [%],inhibition [12] [%],inhibition [13] [%],inhibition [14] [%],inhibition [15] [%],inhibition [16] [%],inhibition [17] [%],inhibition [18] [%],inhibition [19] [%],inhibition [20] [%]
CC(=O)Nc1cccc(C#Cc2cncnc2Nc2ccc(OCc3cccc(F)c3)c(Cl)c2)c1,1.39,3.01,2.43,-0.35,2.06,2.61,-0.92,1.72,-0.52,2.44,2.19,1.95,7.23,2.55,1.82,1.34,0.36,2.97,3.77,4.42
NS(=O)(=O)c1ccc(N/N=C2\C(=O)Nc3ccc4ncccc4c32)cc1,55.5,10.6,50,-0.23,21.3,1.63,10.2,54.8,82.7,28.9,62.2,79.8,85.4,46,76,60.4,80.7,2.62,9.02,2.95
CCn1c(-c2nonc2N)nc2cnc(Oc3cccc(NC(=O)c4ccc(N(C)C)cc4)c3)cc21,15.2,9.87,49.7,16.3,61.9,43.8,83.5,1.59,2.17,2.3,10.1,3.21,18.7,1.7,3.54,2.26,2.76,0.25,2.17,0.79
COc1ccc(-c2oc3ncnc(N)c3c2-c2ccc(NC(=O)Nc3cc(C(F)(F)F)ccc3F)cc2)cc1,17.4,3.83,8.65,4.57,4.27,3.71,4.09,4.2,8.8,1.55,7.89,4.62,9.26,5.38,11.7,8.06,13.9,1.06,11.9,4.73
Nc1ncc(-c2cccc(S(N)(=O)=O)c2)c2scc(-c3ccc(F)c(Cl)c3)c12,3.24,2.77,2.35,-0.69,4.55,3.54,0.56,3.66,4.69,0.92,4.34,0.82,2.44,1.61,5.62,3.28,6.56,1.24,0.88,3.36
CC(C)COC(=O)c1ccc2c(c1)/C(=C/Nc1ccc(S(N)(=O)=O)cc1)C(=O)N2,39.3,1.25,19,1.33,1.89,1.37,3.19,23.4,72.3,5.83,36.3,29.6,75.6,5.38,38,10.1,50.1,1.82,7.89,0.26
